Source: PubChem BioAssay (National Center for Advancing Translational Sciences (NCATS))
EPAC1 ag val: human EPAC1 agonism, validation | 16,000 tested, 1% active | O95398 | Potency, µM, usual class: activators | EPAC1 Rap1b BODIPY-GDP exchange, fluorescence; further: nearly all actives have a fitted effect of over 70% in size
EPAC2 antag: human EPAC2 antagonism, validation; Q8WZA2; AID 1645886; 16,000 tested, 1.7% active; EPAC2 Rap1B BODIPY-GDP exchange, fluorescence; Potency, µM (titrated, usually from 112 µM), most hits filed as inhibitors; further: nearly all actives have a fitted effect of over 40% in size
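Normalized against a 6.5 mM cAMP agonist control, compounds were tested on 100 nM EPAC2 exchanging Rap1B-bound BODIPY-GDP (250 nM) for 50 uM GDP. Fluorescence drop (ex 480, em 540 nm) was tracked at room temperature over 30 min at 5-min intervals.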
A number is an active result; ! = repeats disagree; [ ] = remark or other dose. Shown are actives, neighbours in structure and some others; about 2.9% of the full set was active somewhere. The call rests on the fitted dose curve; in most records, active means well fitted curve in the direction sought with a large enough effect; inconclusive means small, poorly fitted or top-dose-only effect, or another doubt; inactive means no such curve, though single readings can be large; an effect the other way counts as inactive or inconclusive.

Results for CC(=O)c1ccc[n+](CC(=O)c2ccc(F)cc2)c1 ?
EPAC1 ag val: inactive; EPAC2 antag: inconclusive

Results for COc1cccc(OC)c1CN1CCC2(CCC(CNC(=O)c3ccn(C)n3)O2)CC1 (stereo not drawn) ?
EPAC1 ag val: inactive; EPAC2 antag: inactive

What do the screens show for `Cc1onc(-c2ccc3c(c2)OCO3)c1-c1ccc2[nH]ccc2c1`?
EPAC1 ag val: 100µM; EPAC2 antag: inconclusive

What do the screens show for `NC(N)=N[C@@H](CCC(=O)O)C(=O)O`?
EPAC1 ag val: inactive; EPAC2 antag: inactive

What do the screens show for `C=CC(C1=CC(=O)C(OC)=CC1=O)c1ccc(OC)cc1` (stereo not drawn)?
EPAC1 ag val: inactive; EPAC2 antag: inconclusive

What do the screens show for `CC(C)(C)CC(C)(C)c1ccc(OCCO)cc1`?
EPAC1 ag val: inactive; EPAC2 antag: inactive

What do the screens show for `COc1ccc(C(=O)N2CCC[C@@]3(CCN(Cc4cc(C(F)(F)F)cc(C(F)(F)F)c4)C3)C2)cc1`?
EPAC1 ag val: inactive; EPAC2 antag: 14.1µM

How did COc1ccccc1-c1ccc(C(=O)N2CCC(N3CCc4ccccc4C3)CC2)c(N(C)CC2COCCO2)n1 (stereo not drawn) do in these assays?
EPAC1 ag val: inactive; EPAC2 antag: inactive

Results for OCCN(CCO)c1nc(N2CCCCC2)c2nc(N(CCO)CCO)nc(N3CCCCC3)c2n1 ?
EPAC1 ag val: 35µM!; EPAC2 antag: inconclusive

What do the screens show for `CCOC(=O)N1CCC(=C2c3ccc(Cl)cc3CCc3cccnc32)CC1`?
EPAC1 ag val: inactive; EPAC2 antag: 35µM!

What do the screens show for `COc1ccccc1-c1cc(NCc2cccc(C)c2)ncn1`?
EPAC1 ag val: inactive; EPAC2 antag: inconclusive

What do the screens show for `COCc1c(C(=O)N2CCCCC2c2cccnc2)cnn1-c1ncc2c(n1)-c1ccccc1CCC2` (stereo not drawn)?
EPAC1 ag val: inactive; EPAC2 antag: inactive

Results for C1=Cc2ccccc2/C1=C/c1ccc(/C=C2\C=Cc3ccccc32)cc1 ?
EPAC1 ag val: inconclusive; EPAC2 antag: inactive

Results for CN(C)c1ccc(/C=C/c2c3c(nc4ccccc24)CCCC3)cc1 ?
EPAC1 ag val: 100µM; EPAC2 antag: inactive

What do the screens show for `Cc1ccccc1-c1ccc2ncnc(N(C)Cc3ccco3)c2c1`?
EPAC1 ag val: 100µM; EPAC2 antag: 20µM

How did Cc1o[nH]c(=O)c1CC[C@H](N)C(=O)O do in these assays?
EPAC1 ag val: inactive; EPAC2 antag: inactive

What do the screens show for `CC1(C)O[C@@H]2C[C@H]3[C@@H]4CCC5=CC(=O)C=C[C@]5(C)[C@H]4[C@@H](O)C[C@]3(C)[C@]2(C(=O)CO)O1`?
EPAC1 ag val: inactive; EPAC2 antag: inactive

How did CC(/C=C/c1cccc(Oc2ccc(F)cc2)c1)N(O)C(N)=O (stereo not drawn) do in these assays?
EPAC1 ag val: inactive; EPAC2 antag: 79µM

What do the screens show for `COc1ccccc1CCNc1ncnc2sc(C(=O)N3CCCCC3)c(C)c12`?
EPAC1 ag val: inactive; EPAC2 antag: inactive

What do the screens show for `COc1ncc2nc(CCc3ccccc3)c(=O)n(-c3ccccc3)c2n1`?
EPAC1 ag val: inconclusive; EPAC2 antag: inactive

Results for CC(C)NC(=O)N1CC[C@@]2(CCCN(C(=O)c3ccncc3)C2)C1 ?
EPAC1 ag val: inactive; EPAC2 antag: inactive

How did CC(C)=CCC/C(C)=C/CC/C(C)=C/CO do in these assays?
EPAC1 ag val: inactive; EPAC2 antag: 45µM!

Results for CN(C)c1ncc2nc(CCc3ccccc3)c(=O)n(-c3ccccc3)c2n1 ?
EPAC1 ag val: 112µM; EPAC2 antag: inactive

What do the screens show for `CCCc1nc(C(C)(C)O)c(C(=O)OCc2oc(=O)oc2C)n1Cc1ccc(-c2ccccc2-c2nn[nH]n2)cc1`?
EPAC1 ag val: inactive; EPAC2 antag: inactive

What do the screens show for `Cc1ccc2c(/C=C/c3c[nH]c4ccccc34)ccnc2c1C`?
EPAC1 ag val: 100µM; EPAC2 antag: inactive

How did COc1ccc(C(=O)N2CCC[C@@]3(CCN(C(=O)Nc4cccc(F)c4)C3)C2)cc1 do in these assays?
EPAC1 ag val: inactive; EPAC2 antag: inactive

Results for O=c1c(-c2cccs2)nc2cnc(Oc3ccccc3)nc2n1Cc1cccs1 ?
EPAC1 ag val: inactive; EPAC2 antag: inactive

How did Cc1cnc(-n2ncc(C(=O)NCc3ccncc3)c2-c2cccs2)nc1-c1ccc(F)cc1 do in these assays?
EPAC1 ag val: inactive; EPAC2 antag: inactive

What do the screens show for `O=C(O)c1cc(O)c2c(c1)[C@H]([C@H]1c3cc(C(=O)O)cc(O)c3C(=O)c3c(O[C@@H]4O[C@H](CO)[C@@H](O)[C@H](O)[C@H]4O)cccc31)c1cccc(O[C@@H]3O[C@H](CO)[C@@H](O)[C@H](O)[C@H]3O)c1C2=O`?
EPAC1 ag val: inconclusive; EPAC2 antag: 79µM

Results for C=CC(C1=CC(=O)C(OC)=CC1=O)c1ccccc1 (stereo not drawn) ?
EPAC1 ag val: inactive; EPAC2 antag: 35µM

What do the screens show for `OCCN1CCN(Cc2ccc3c(c2)CN(Cc2cccn2-c2ccccn2)CCO3)CC1`?
EPAC1 ag val: inactive; EPAC2 antag: inactive

What do the screens show for `CC(NC(=O)c1ccco1)c1nnc2n1CCN(Cc1ccc(N3CCCC3)cc1)CC2` (stereo not drawn)?
EPAC1 ag val: inactive; EPAC2 antag: inconclusive

Results for COc1ccc(C(=O)N2CCC3(CCN(Cc4cc(C(F)(F)F)cc(C(F)(F)F)c4)CC3)CC2)cc1 ?
EPAC1 ag val: inactive; EPAC2 antag: 28.2µM

What do the screens show for `O=C(NNCS(=O)(=O)O)c1ccncc1`?
EPAC1 ag val: 56µM; EPAC2 antag: inactive

Results for COc1ncc2nc(CCc3ccccc3)c(=O)n(Cc3ccc(F)cc3)c2n1 ?
EPAC1 ag val: inactive; EPAC2 antag: inconclusive

Results for CN(Cc1ccco1)c1ncnc2ccc(-c3ccc4c(c3)OCO4)cc12 ?
EPAC1 ag val: inactive; EPAC2 antag: 35µM

How did COc1cccc(Nc2ncc3nc(-c4cccs4)c(=O)n(-c4ccccc4)c3n2)c1 do in these assays?
EPAC1 ag val: 112µM; EPAC2 antag: inactive

How did COc1cccc(Cn2c(=O)c(-c3ccc(F)cc3)nc3cnc(N(C)C)nc32)c1 do in these assays?
EPAC1 ag val: inactive; EPAC2 antag: inactive

What do the screens show for `CCNc1ncc2nc(-c3ccccc3)c(=O)n(CCC#N)c2n1`?
EPAC1 ag val: inactive; EPAC2 antag: inactive

Results for CCCCCCCCCCCCCCCCCCN(CCCCCCCCCCCCCCCCCC)c1ccc(/C=C/c2ccnc3ccccc23)cc1 ?
EPAC1 ag val: inactive; EPAC2 antag: inactive

Results for COc1ccc(-n2c(=O)c(-c3cccs3)nc3cnc(Nc4ccccc4)nc32)cc1 ?
EPAC1 ag val: inconclusive; EPAC2 antag: inactive

What do the screens show for `CCCCCCCC/C=C\C/C=C\C/C=C\CCCC(=O)NCCO`?
EPAC1 ag val: inactive; EPAC2 antag: inactive[11.4 µM]

What do the screens show for `S=C(S)OC1CC2CC1C1CCCC21` (stereo not drawn)?
EPAC1 ag val: inactive; EPAC2 antag: inactive

What do the screens show for `CCC(C)(C)C(=O)OC1CC(C)C=C2C=CC(C)C(CCC3CC(O)CC(=O)O3)C21` (stereo not drawn)?
EPAC1 ag val: inactive; EPAC2 antag: inactive

Results for CCOc1ccc2nc3cc(N)ccc3c(N)c2c1 ?
EPAC1 ag val: inactive; EPAC2 antag: inconclusive

How did Nc1cccc2c1CN(C1CCC(=O)NC1=O)C2=O (stereo not drawn) do in these assays?
EPAC1 ag val: inactive; EPAC2 antag: inactive

What do the screens show for `O=c1cnc2cnc(Oc3ccccc3)nc2n1Cc1cccs1`?
EPAC1 ag val: inactive; EPAC2 antag: 13µM

How did CN(Cc1ccco1)c1ncnc2ccc(-c3cccnc3)cc12 do in these assays?
EPAC1 ag val: inactive; EPAC2 antag: inactive
